# In PubChem BioAssay:
# Values without a mark were called inactive. Calls of active or inactive are those of the source.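 How the source made its calls: active means GFP response above 150% of the DMSO control; inconclusive means Fewer than 70 cells counted for a yeast strain; inactive means the rest.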
# Experiment: modulators of MEP2-GFP levels in yeast, confirmation, S. cerevisiae, flow cytometry GFP, cherry picks (AID 2272);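 further: ratio of well signal to plate DMSO mean so 100% equals DMSO level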
# Details: S. cerevisiae MEP2-GFP strain, 3 h, at 10 µM, stronger effect = higher value
row,Structure (SMILES),GFP response vs DMSO
1,O=C(/C=C/c1ccc(F)cc1)NC(=S)NNC(=O)c1cnccn1,132%
2,Cc1ccc(/C=C/C(=O)c2ccc(C)cc2)cc1,99.5%
3,Cc1nn(Cc2ccc([N+](=O)[O-])cc2)c(=O)n1-c1cccc(Cl)c1,98.3%
4,Cn1c(=O)[nH]c(=O)c2c1nc(N1CCCCC1)n2CCOc1ccccc1,102%
5,COC(=O)NC1CCC(CC2CCC(NC(=O)OC)CC2)CC1 (stereo not given),100%
6,COCCNC(=O)c1ccc(Cl)c(Cl)c1,100%
7,COc1cc(-c2nc3ccccn3c2NCC2CCCO2)ccc1O (stereo not given),106%
8,CC(=O)Nc1ccc(NC(=O)c2nc(S(=O)(=O)Cc3cccc(C)c3)ncc2Cl)cc1,100%
9,O=C(COc1ccccc1[N+](=O)[O-])Nc1ccc(NC(=O)c2cc3ccccc3o2)cc1,103%
10,CCOC(=O)/C(=N\NC(=O)c1ccccc1)c1ccccc1,104%
11,COC(=O)c1ccc(N2C(=O)CC(Sc3n[nH]c(C)n3)C2=O)cc1 (stereo not given),108%
12,CC(C)C(=O)NC(c1cccs1)c1cc([N+](=O)[O-])c2cccnc2c1O (stereo not given),94.7%
13,Cc1ccc(/C=N/Nc2ncc(Cl)cc2Cl)s1,115%
14,CCOC(=O)Cc1csc(NC(=O)c2sc3nc4c(C)cc(C)cc4cc3c2N)n1,109%
15,Cn1cc([N+](=O)[O-])c(C(=O)Nc2nc(-c3ccc(Cl)cc3)cs2)n1,106%
16,CCCCOC(=O)C1CCC[C@@H](C)N1 (stereo not given in full),103%
17,CCN=C(NCC)SC1CC(=O)N(c2cccc(OCC)c2)C1=O (stereo not given),100%
18,COc1ccc(NC2=C(Cl)C(=O)N(CCc3ccccc3)C2=O)c(OC)c1,98.8%
19,COc1ccccc1-c1noc(CCC(=O)Nc2cccc(C(F)(F)F)c2)n1,107%
20,COc1ccc(-c2csc(N(CC(C)C)C(=O)c3ccco3)n2)cc1,101%

row,Structure (SMILES),GFP response vs DMSO
1,CC(=O)Nc1ccc(-c2csc(NC(=O)c3ccc(C)o3)n2)cc1,100%
2,CNc1cc(CSC)nc(SCc2ccc(Cl)cc2Cl)n1,102%
3,O=C1C(CSCc2ccccc2)NC(=S)N1c1ccccc1 (stereo not given),98.8%
4,COCCn1c(=N)c(C(=O)NCc2ccco2)cc2c(=O)n3ccccc3nc21,95.2%
5,Cc1ccc(-c2csc(NC(=O)c3ccno3)n2)cc1,99%
6,Cc1cccc(CN2CCSc3sccc3C2=O)c1,131%
7,COC(=O)c1ccc(/C=C/C(=O)c2ccc(OC)cc2)cc1,104%
8,CCOC(=O)CCS(=O)(=O)c1nc(-c2ccccc2)cc(C(F)(F)F)n1,146%
9,CCCN(Cc1nnc(-c2ccccc2Cl)o1)C(=O)c1cc([N+](=O)[O-])cc([N+](=O)[O-])c1,101%
10,COc1ccc(-c2[nH]ncc2N=Nc2ccccc2)cc1,94.4%
11,Cc1cccc(Cn2cc(/C=C/[N+](=O)[O-])c3ccccc32)c1,103%
12,OC1(c2ccc(F)cc2)CSC(=Nc2cccnc2)N1Cc1ccco1 (stereo not given),110%
13,COc1cc(/C=C2\N=C(C)OC2=O)cc(Cl)c1OC(C)=O,105%
14,O=c1c2c(-c3ccc(Cl)cc3)csc2ncn1/N=C/c1cccc([N+](=O)[O-])c1O,99.5%
15,O=[N+]([O-])c1cc(O)c2ncccc2c1,114%
16,CCc1nnc(NC(=O)c2ccc(S(=O)(=O)N(CC(C)C)CC(C)C)cc2)o1,101%
17,CCn1c(=O)c(C(=O)NCc2ccc(OC)cc2)c(O)c2ccccc21,106%
18,CS(=O)(=O)N1N=C(c2ccco2)CC1c1ccc(Cl)cc1 (stereo not given),104%
19,CC1(C)CCN2CCC(C)(C)c3c(O)ccc1c32,139%
20,O/C=c1\ccc2cccc3nc(C(F)(F)F)nc1c23,269% (active)
